In assay [1] the target is Peptidyl-prolyl cis-trans isomerase NIMA-interacting 1 (Homo sapiens) (UniProt Q13526). Kind of assay: qHTS Validation Assay to Find Inhibitors of Pin1 (AID 504536; active = well fitted inhibition curve with a large enough effect in the polarisation, with a control signal flat, not every such curve was filed as active; the % refers to the polarisation; also: potency is read from the fitted curve at half-maximal effect). Conditions: Pin1 fluorescence polarization peptide binding assay; series mostly up to 57.5 µM. The procedure, abridged: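 Fluorescence polarization competition: compounds (titration) displace HiFluor-488-labeled Pin1-1b peptide from Pin1 (0.3 uM final) in pH 7.5 HEPES buffer with DTT, 10 min at room temperature; %Activity normalized to no-enzyme wells, curves fitted.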
A general note: qHTS replaces the single test concentration by a dilution series.

In assay [2] the target is Phosphoglycerate kinase, glycosomal (Trypanosoma brucei brucei) (UniProt P07378). Kind of assay: qHTS Validation Assay to Find Inhibitors of Phosphoglycerate Kinase (AID 504547). The conditions noted are these: enzymatic PGK inhibition, coupled luminescence read-out; series mostly up to 57.5 µM. The procedure, abridged: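 Substrate/PGK mix plus compound; reaction started with GAPDH (100nM final) to form 1,3-BPG; 60 min RT; Kinase-Glo Plus 10 min; luminescence. TEA 100mM pH 7.6, MgCl2 5mM, Tween-20 0.01%.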

Assay [3] concerns the target phosphoglycerate mutase (Leishmania major) (UniProt Q4Q090). Kind of assay: qHTS Validation Assay to Find Inhibitors of Phosphoglycerate Mutase (AID 504548).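 Also: end-point luminescence from Kinase-GloPlus after the PGAM reaction.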 Conditions: biochemical enzyme activity; Potency: inhibition qHTS; series mostly up to 57.5 µM. The essentials: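 Inhibition of L. major PGAM was assessed by Kinase-GloPlus luminescence following a 45-minute room-temperature reaction with enzyme at 1.25nM final.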

A short description of assay [4]: Inducers of the Endoplasmic Reticulum Stress Response (ERSR) in human glioma: Validation (AID 504836). Conditions: human glioma cells, ER stress response reporter; series mostly up to 38.3 µM. The procedure, abridged:
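Stably transfected U87-MG human glioma cells carrying a GRP78-based luminescent sensor were seeded at 1000 cells/well, pin-dosed with compounds and incubated 16 h. Luciferase reagent was then added, and end-point luminescence was read after 10 min at room temperature.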

The target in assay [5] is Ubiquitin carboxyl-terminal hydrolase 1 (Homo sapiens) (UniProt O94782). Description: Inhibitors of USP1/UAF1: Pilot qHTS (AID 504865). Also: nearly all actives have a fitted effect of over 35% in size. Also: potency is read from the fitted curve at half-maximal effect. Conditions: purified USP1/UAF1, Ub-rhodamine cleavage fluorescence; series mostly up to 114 µM. The essentials: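 1nM USP1/UAF1 + cpd, 15 min RT; start w/ Ub-Rho 150nM final; kinetic FL 480/540 nm, 6 reads q60 s. Buffer 50mM HEPES pH 7.8, 0.5mM EDTA, 1mM TCEP, 0.01% Tween-20, 0.1 mg/ml BSA.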

Assay [6] in a line: qHTS for Inhibitors of ATXN expression: Validation of Cytotoxic Assay (AID 588349). Also: potency is read from the fitted curve at half-maximal effect. Conditions: cytotoxicity counter-screen for ATXN expression inhibitors, cell viability; series mostly up to 57.1 µM. The procedure, abridged: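 HEK293 cells were dosed with titrated compounds for 72 hr at 37 degrees C. Viability was read by CellTiter Glo luminescence, with intracellular ATP as the marker of cell survival.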

Assay [7] is described as follows: qHTS for Inhibitors of ATXN expression: Validation (AID 588378). Also: nearly all actives have a fitted effect of over 75% in size. Also: potency is read from the fitted curve at half-maximal effect. Conditions: cell-based ATXN2 expression reporter assay, luminescence; series mostly up to 57.1 µM. The essentials: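 Cells: HEK293-ATXN2-FFLuc, phenol-red free DMEM, 2 h attachment. Compound pin-transfer, 24 h, 37 degrees C, 5% CO2. CellTiter-Fluor 30 min, Ex405/Em525; Bright-Glo 5 min, luminescence 2 s exposure.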

Assay [8] in a line: Validation screen for small molecules that induce DNA re-replication in SW480 colon adenocarcinoma cells (AID 504364). The conditions noted are these: DNA re-replication phenotype (high-content imaging); series mostly up to 46.1 µM. The essentials: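 SW480 cells seeded at 250 per well were exposed to compound or DMSO for 48 hr at 37 C, 5% CO2, then stained with Hoechst for 40 min. DNA content per nucleus was imaged (405 nm ex, 500-530 nm em).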

Assay [9] concerns the target DNA dC->dU-editing enzyme APOBEC-3G (Homo sapiens) (UniProt Q9HC16). Description: qHTS for inhibitors of Vif-A3G interactions: Validation (AID 588379). Conditions: Vif-A3G protein interaction assay; series mostly up to 46.1 µM. The procedure, abridged:
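HeLa cells stably expressing Vif and A3G-eYFP, 700 cells/well, incubated overnight at 37 deg C, then exposed to compound overnight at 37 deg C. Inhibition of Vif-mediated degradation read as increased yellow fluorescence (Ex 488/Em 500-530) by laser-scanning cytometry.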

This is an account of results in PubChem BioAssay (NCATS).

SMILES strings stand for the structures. A number with no mark means an inactive call. Inconclusive results are not listed. The source made the active and inactive calls. Unless noted, calls follow the shape of the dose curve; as a rule, active = well fitted curve in the direction sought with a large enough effect; inconclusive = small, poorly fitted or top-dose-only effect, or another doubt; inactive = no such curve, though single readings can be large; an effect the other way counts as inactive or inconclusive.

phosphoglycerate mutase (Leishmania major), sequence (Q4Q090 1-553): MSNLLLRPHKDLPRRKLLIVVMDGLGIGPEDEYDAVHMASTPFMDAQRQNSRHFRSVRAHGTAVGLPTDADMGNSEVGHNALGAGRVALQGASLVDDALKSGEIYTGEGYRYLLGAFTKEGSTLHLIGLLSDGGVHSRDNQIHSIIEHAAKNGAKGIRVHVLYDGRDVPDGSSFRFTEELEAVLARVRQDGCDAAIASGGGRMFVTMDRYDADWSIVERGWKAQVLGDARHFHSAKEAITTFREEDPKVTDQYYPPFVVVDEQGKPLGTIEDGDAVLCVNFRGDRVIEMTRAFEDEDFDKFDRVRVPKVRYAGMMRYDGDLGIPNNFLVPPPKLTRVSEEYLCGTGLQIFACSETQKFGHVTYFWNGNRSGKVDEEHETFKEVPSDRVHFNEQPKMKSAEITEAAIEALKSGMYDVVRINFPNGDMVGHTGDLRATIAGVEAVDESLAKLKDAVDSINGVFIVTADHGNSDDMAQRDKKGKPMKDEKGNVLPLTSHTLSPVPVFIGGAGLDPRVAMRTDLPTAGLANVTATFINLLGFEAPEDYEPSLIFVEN
Ubiquitin carboxyl-terminal hydrolase 1 (Homo sapiens), sequence (O94782 whole entry, looked up): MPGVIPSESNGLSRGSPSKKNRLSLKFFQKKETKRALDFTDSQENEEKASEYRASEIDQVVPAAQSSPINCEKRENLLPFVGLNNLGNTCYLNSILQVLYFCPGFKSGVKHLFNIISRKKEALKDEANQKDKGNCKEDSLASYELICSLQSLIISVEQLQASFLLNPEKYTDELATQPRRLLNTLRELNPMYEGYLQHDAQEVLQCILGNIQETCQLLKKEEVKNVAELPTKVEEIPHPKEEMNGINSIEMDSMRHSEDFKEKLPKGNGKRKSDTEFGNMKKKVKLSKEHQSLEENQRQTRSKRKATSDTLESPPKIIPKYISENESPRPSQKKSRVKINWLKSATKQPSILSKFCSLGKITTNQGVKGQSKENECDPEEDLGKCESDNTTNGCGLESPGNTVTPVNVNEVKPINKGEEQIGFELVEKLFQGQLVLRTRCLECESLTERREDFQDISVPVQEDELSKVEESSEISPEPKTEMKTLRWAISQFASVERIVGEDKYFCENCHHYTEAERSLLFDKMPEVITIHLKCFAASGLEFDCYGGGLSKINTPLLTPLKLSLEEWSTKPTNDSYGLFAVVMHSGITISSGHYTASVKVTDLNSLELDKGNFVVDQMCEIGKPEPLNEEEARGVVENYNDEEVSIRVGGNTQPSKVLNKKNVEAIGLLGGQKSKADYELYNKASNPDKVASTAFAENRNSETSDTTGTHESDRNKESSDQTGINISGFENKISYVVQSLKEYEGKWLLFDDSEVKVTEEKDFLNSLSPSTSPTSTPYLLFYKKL
Phosphoglycerate kinase, glycosomal (Trypanosoma brucei brucei), sequence (P07378 whole entry, looked up): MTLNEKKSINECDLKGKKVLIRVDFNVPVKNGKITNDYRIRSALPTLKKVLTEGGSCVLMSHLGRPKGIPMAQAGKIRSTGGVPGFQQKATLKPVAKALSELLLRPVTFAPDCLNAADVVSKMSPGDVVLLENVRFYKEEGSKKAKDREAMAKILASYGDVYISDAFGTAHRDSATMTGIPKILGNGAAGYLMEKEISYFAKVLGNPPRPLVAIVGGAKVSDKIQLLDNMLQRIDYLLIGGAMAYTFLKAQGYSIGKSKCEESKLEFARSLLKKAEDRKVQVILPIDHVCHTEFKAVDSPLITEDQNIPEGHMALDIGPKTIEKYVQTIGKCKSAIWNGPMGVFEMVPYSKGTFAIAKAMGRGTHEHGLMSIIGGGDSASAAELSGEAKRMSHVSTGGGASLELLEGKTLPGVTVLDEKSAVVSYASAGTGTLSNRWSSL
Peptidyl-prolyl cis-trans isomerase NIMA-interacting 1 (Homo sapiens), sequence (Q13526 whole entry, looked up): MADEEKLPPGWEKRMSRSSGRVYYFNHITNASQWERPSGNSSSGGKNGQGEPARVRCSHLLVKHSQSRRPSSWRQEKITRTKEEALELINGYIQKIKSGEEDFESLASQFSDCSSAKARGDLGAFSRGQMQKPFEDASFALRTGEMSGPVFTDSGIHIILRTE
DNA dC->dU-editing enzyme APOBEC-3G (Homo sapiens), sequence (Q9HC16 whole entry, looked up): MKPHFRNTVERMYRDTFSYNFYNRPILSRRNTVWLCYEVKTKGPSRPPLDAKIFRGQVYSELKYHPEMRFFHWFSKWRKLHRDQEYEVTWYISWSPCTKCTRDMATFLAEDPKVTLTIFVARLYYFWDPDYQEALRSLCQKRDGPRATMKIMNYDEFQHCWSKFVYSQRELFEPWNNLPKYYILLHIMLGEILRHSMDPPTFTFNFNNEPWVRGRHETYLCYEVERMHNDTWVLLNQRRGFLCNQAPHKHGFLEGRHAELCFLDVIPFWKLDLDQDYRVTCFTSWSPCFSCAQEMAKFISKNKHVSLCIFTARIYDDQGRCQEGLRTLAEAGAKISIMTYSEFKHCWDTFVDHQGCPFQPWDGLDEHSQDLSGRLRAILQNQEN

As to `N[C@@H](Cn1ccc(=O)[nH]c1=O)C(=O)O`, the Potency entry in assay [1], in assay [2], in [3], in [5], in [6] and in [7] was “inactive” throughout. Further, in assay [4], the molecule was called inactive.

On to `O=P(O)(O)C(Cl)(Cl)P(=O)(O)O`, for which the Potency result in assay [8] and in assay [5] was “inactive” each time.

With `CC1OC1P(=O)(O)O` (stereo unspecified), the Potency entry in assay [8] and in assay [5] was “inactive” each time. In addition, the call in [4] was inactive.

Regarding `Oc1ccc2c3c1O[C@H]1c4[nH]c5ccccc5c4C[C@@]4(O)C(C2)N(CC2CC2)CCC314` (stereo partly specified), the Potency entry in assay [8], in [1] and in assay [3] was “inactive” in each case. The Potency in [7] is 17.8 µM (active).

On to `CCCn1c(C)c(C(=O)c2ccc3ccccc3c2)c2ccccc21`, for which the Potency entry in assay [1], in [2], in assay [3] and in assay [7] was “inactive” throughout. Also, the outcome in assay [4] was inactive.

`COc1ccc2c(c1)c(CCN1CCOCC1)c(C)n2C(=O)c1cccc(Cl)c1Cl`: the Potency entry in [1], in assay [2] and in assay [3] was “inactive” throughout. For the same molecule, the molecule was classed as inactive in [4].

Turning to `CNC(=O)OCC[N+](C)(C)C`, the Potency result in assay [8] and in assay [5] was “inactive” in each case.

As to `CN(C(=O)Cc1ccc(Cl)c(Cl)c1)C(CN1CCCC1)c1cccc(OCC(=O)O)c1` (stereo unspecified), the Potency result in assay [8], in assay [1], in assay [3], in assay [5], in assay [6] and in assay [7] was “inactive” each time.

Turning to `CN1CC[C@@]2(C)c3cc(OC(=O)Nc4ccccc4)ccc3N(C)[C@@H]12`, the Potency result in assay [1], in [2], in [3] and in assay [7] was “inactive” throughout. The result in assay [4] was inactive.

Turning to `CC(C)NP(=O)(NC(C)C)OP(=O)(NC(C)C)NC(C)C`, the Potency result in assay [1], in [2], in assay [3], in assay [5], in [6] and in assay [7] was “inactive” in each case. The call in assay [4] was inactive.

As to `CCN(CC)c1ncnc2c1ncn2[C@@H]1O[C@H](COP(=O)(O)OP(=O)(O)C(Br)(Br)P(=O)(O)O)[C@@H](O)[C@H]1O`, in assay [8], the Potency result is “inactive”. In assay [4], the outcome was inactive.

On to `CC(N)Cc1c[nH]c2ccc(OCc3cccs3)cc12` (stereo unspecified), for which the Potency result in assay [8], in assay [2], in [3] and in [5] was “inactive” each time. Besides, in [4], the molecule was called inactive. The Potency in assay [7] is 28.2 µM (active).

With `CC(C)[C@@]1(NC(=O)[C@@H]2C[C@@H]3c4cccc5[nH]cc(c45)C[C@H]3N(C)C2)O[C@@]2(O)[C@@H]3CCCN3C(=O)[C@H](Cc3ccccc3)N2C1=O`, the Potency result in assay [1], in [2], in assay [3], in assay [5] and in [6] was “inactive” throughout. For the same molecule, the outcome in [4] and in assay [9] was inactive.

For the molecule `CCCC[N+]1(C)C2CC(OC(=O)[C@H](CO)c3ccccc3)CC1C1OC12` (stereo partly specified), the Potency entry in assay [1], in [2], in assay [3], in assay [5], in [6] and in [7] was “inactive” each time. Moreover, in assay [4], the call was inactive.

As to `CCS(=O)(=O)Nc1cccc(C(=C2CCCCC2)c2cnc[nH]2)c1`, the Potency entry in assay [8], in assay [1], in assay [3], in [5], in assay [6] and in assay [7] was “inactive” in each case.

As to `C=CCN1CC[C@]23c4c5ccc(O)c4O[C@@H]2/C(=N/N=C2\CC[C@@]4(O)C6Cc7ccc(O)c8c7[C@@]4(CCN6CC=C)[C@@H]2O8)CC[C@@]3(O)C1C5`, the Potency result in assay [8], in [2], in assay [3] and in assay [5] was “inactive” each time. Also, the call in assay [4] was inactive. The Potency in assay [7] was 20 µM (active).

Take `O=[N+]([O-])/C=C/c1ccc2c(c1)OCO2`: the Potency result in assay [1], in assay [2], in assay [3] and in [5] was “inactive” in each case. Moreover, in assay [4], the outcome was inactive. Also, in assay [7], the Potency is 10 µM (active).

On to `C[N+]1(C)CCC(OC(=O)C(c2ccccc2)c2ccccc2)CC1`, for which the Potency entry in assay [8] is “inactive”. The call in assay [4] was inactive.

With `CCNC(=O)[C@H]1O[C@@H](n2cnc3c(N)ncnc32)[C@H](O)[C@@H]1O`, the Potency entry in assay [1], in assay [2], in assay [3], in [5], in [6] and in assay [7] was “inactive” throughout. Also, in assay [4], the call was inactive.

Turning to `CC(=O)OCC1=C(C(=O)O)N2C(=O)[C@@H](NC(=O)CCC[C@@H](N)C(=O)O)[C@H]2SC1`, the Potency result in assay [1], in assay [2], in [3], in assay [5], in assay [6] and in assay [7] was “inactive” in each case.

In the case of `COc1ccc2c(c1O)-c1cccc3c1[C@@H](C2)N(C)CC3`, the Potency entry in assay [1], in [2], in assay [3], in assay [5] and in [7] was “inactive” throughout. Moreover, in assay [4], the call was inactive.

On to `CC(C)(C)c1cc(C=C(C#N)C#N)cc(C(C)(C)C)c1O`, for which the Potency entry in [1], in [2] and in assay [3] was “inactive” each time. Also, the outcome in assay [4] was inactive. For the same molecule, the Potency in assay [7] is 0.631 µM (active).

Take `CC(C)(O)[C@@H]1C2OC(=O)[C@@H]1[C@]1(O)C[C@H]3O[C@]34C(=O)O[C@H]2[C@]14C` (tested in a mixture with another compound): the Potency entry in assay [1], in assay [2], in assay [3], in assay [5], in assay [6] and in [7] was “inactive” each time. In addition, the molecule was classed as inactive in [4].

As to `NC(CCCCCP(=O)(O)O)C(=O)O` (stereo unspecified), the Potency result in [8], in [1], in assay [3], in assay [5], in assay [6] and in assay [7] was “inactive” throughout.

With `NC(Cc1cc(O)c(O)cc1O)C(=O)O` (stereo unspecified), the Potency entry in [8], in assay [3] and in [7] was “inactive” throughout. In addition, the Potency in assay [1] is 1.69 µM (active); in [5] it was 14.1 µM (active).

Consider `C[C@@H]1O[C@@H](O[C@H]2C[C@@H](O)[C@]3(CO)[C@@H]4C(CC[C@]3(O)C2)[C@@]2(O)CC[C@H]([C@@H]3COC(=O)C3)[C@@]2(C)C[C@H]4O)[C@H](O)[C@H](O)[C@H]1O` (stereo partly specified), for which the Potency entry in assay [1], in assay [2], in assay [3] and in assay [5] was “inactive” throughout. Moreover, the molecule was called inactive in [4]. For the same molecule, the Potency in [7] was 1.78 µM (active).

With `Ic1ccccc1CNC1C2CCN(CC2)C1C(c1ccccc1)c1ccccc1` (stereo unspecified), the Potency entry in assay [8], in assay [1], in [3] and in [5] was “inactive” each time. The values for the Potency in assay [6] and in [7] were 25.1 µM (active) and 12.6 µM (active), respectively.

Turning to `CN1CC[C@@]2(C)c3cc(O)ccc3N(C)C12` (stereo partly specified), the Potency result in assay [8], in assay [2] and in assay [3] was “inactive” each time. Besides, the Potency in [6] is 28.2 µM (active).

As to `CCCN(CCC)C1CCc2cccc(O)c2C1` (stereo unspecified), the Potency result in assay [8], in [3], in assay [5], in [6] and in [7] was “inactive” throughout. Moreover, the result in assay [4] was inactive.

Regarding `C=CCN(C1=NCCN1)c1c(Cl)cccc1Cl`, the Potency entry in [1], in [2], in assay [3], in assay [5], in assay [6] and in [7] was “inactive” in each case. The result in assay [4] was inactive.

`CCCN1CCc2cccc3c2[C@H]1Cc1ccc(O)c(O)c1-3`: the Potency entry in [1], in assay [2], in assay [3] and in assay [5] was “inactive” throughout. In [4], the call was inactive. In addition, the Potency in assay [6] is 35.5 µM (active).

Consider `C=CCN1CCC23c4c5ccc(O)c4O[C@H]2C(=O)CC[C@@]3(O)C1C5` (stereo partly specified), for which the Potency result in [8], in [1], in assay [3], in [5], in [6] and in assay [7] was “inactive” throughout.

`CCCN1CCC[C@@H](c2cccc(O)c2)C1`: the Potency entry in assay [1], in assay [2], in assay [3], in assay [5], in [6] and in assay [7] was “inactive” each time.
